Results on 16 compounds are retold here after PubChem BioAssay (NCI).

Compounds without any hit were thinned out: in the full panel of roughly 83,000, 20% have a hit.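 Each cell line was grown in a 96-well plate and treated with one concentration of compound for 48 hours. Values below 10 were considered active.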 Values without a mark were called inactive. Calls of active or inactive are those of the source.

Among the test systems are T-47D breast; BT-549 breast; MDA-MB-435 melanoma; SW-620 colon; MCF7 breast; HCT-116 colon; HCC-2998 colon; KM12 colon.
Holding throughout (assay): NCI-60 one-dose screen, 48 h (100 = growth as untreated, 0 = no growth, -100 = all killed)
Conditions in all cases: 10 µM unless noted

With `CCN1C(=O)N(CC)C2Nn3c(s/c(=C\c4ccc([N+](=O)[O-])cc4)c3=O)=NC21` (stereo not drawn), the growth was 40.2% in the test on T-47D breast; 95.2% in the test with BT-549 breast; 61.9% with MDA-MB-435 melanoma; 60.2% in the test on SW-620 colon; 11% with MCF7 breast; 18.2% in the test with HCT-116 colon. Further, the growth in the test with HCC-2998 colon is 101%; in the test with KM12 colon, 97.8%.

On to `Cc1cc(=O)oc2cc(OC(=O)N3CCN(C)CC3)ccc12`, for which the growth with T-47D breast is 105%; in the test with BT-549 breast it was 112%; in the test on MDA-MB-435 melanoma, 101%; in the test with SW-620 colon, 100%; in the test on MCF7 breast, 89.6%; in the test on HCT-116 colon it was 99.4%. Further, the growth with HCC-2998 colon is 110%; in the test with KM12 colon it was 101%.

`C#C[C@]1(O)CC[C@H]2[C@@H]3CC=C4c5sc(Nc6cc(F)ccc6F)nc5CC[C@]4(C)[C@H]3CC[C@@]21C`: the growth in the test with T-47D breast was -16.6% (active); with BT-549 breast it was 12.3%; with MDA-MB-435 melanoma, -28.2% (active); in the test on SW-620 colon, -61.1% (active); in the test on MCF7 breast it was -23.8% (active); in the test on HCT-116 colon, -44.2% (active). The growth in the test on HCC-2998 colon is -78.8% (active); with KM12 colon, -41.2% (active).

In the case of `COc1ccc(OC)c(/C=C/C(=O)N/N=C/c2ccc(Cl)cc2)c1`, the growth was 29.5% with T-47D breast; 63.5% in the test on BT-549 breast; -32.4% (active) in the test on MDA-MB-435 melanoma; 19.9% in the test on SW-620 colon; 8.93% (active) with MCF7 breast; 5.72% (active) with HCT-116 colon. In addition, the growth with HCC-2998 colon is 2.34% (active); with KM12 colon, 18%.

Regarding `N#C/C(=C\c1cccc2cnccc12)n1nnc2cccc(F)c21`, the growth with T-47D breast is 23.5%; in the test on BT-549 breast, 17%; in the test with MDA-MB-435 melanoma, 29%; in the test with SW-620 colon it was 21.5%; with MCF7 breast, 19.3%; with HCT-116 colon, 10.4%. The figures for the growth with HCC-2998 colon and in the test on KM12 colon were 42.7% and 62.1%, respectively.

Turning to `CNCCCC12CCC(c3ccccc31)c1ccccc12`, the growth was 89% with T-47D breast; 78.3% in the test on BT-549 breast; 78.9% with MDA-MB-435 melanoma; 98.2% with SW-620 colon; 87.3% in the test with MCF7 breast; 69.1% in the test with HCT-116 colon. The figures for the growth in the test with HCC-2998 colon and in the test with KM12 colon were 50.5% and 94.1%, respectively.

In the case of `C[N+]1=C(/C=C/c2ccc(O)c3ncccc23)C(C)(C)c2ccccc21`, the growth is 23.7% with T-47D breast; 81.2% in the test on BT-549 breast; 59.6% with MDA-MB-435 melanoma; 89% in the test on SW-620 colon; 13.7% in the test with MCF7 breast; 10.4% in the test on HCT-116 colon. For the same compound, the growth in the test on HCC-2998 colon is 92%; in the test on KM12 colon, 84.4%.

As for `CCCCNC(=O)Oc1ccc(/C(=C(\C)c2ccc(Cl)cc2)c2ccc(OCCN3CCCCC3)cc2)cc1`, the growth in the test with T-47D breast is 47%; with BT-549 breast, 86.5%; with MDA-MB-435 melanoma, 74.2%; in the test with SW-620 colon, 83.6%; in the test with MCF7 breast, 32.3%; with HCT-116 colon it was 53.6%. Besides, the growth in the test on HCC-2998 colon was 87.8%; in the test on KM12 colon it was 67.1%.

On to `BrCCCc1n(Cc2ccc3ccccc3c2)c2ccccc2[n+]1Cc1ccc2ccccc2c1`, for which the growth in the test with T-47D breast was -10.9% (active); with BT-549 breast, -73.5% (active); in the test on MDA-MB-435 melanoma, -96.5% (active); with SW-620 colon, -81.5% (active); in the test on MCF7 breast, -74.7% (active); in the test on HCT-116 colon it was -89.7% (active). Moreover, the growth in the test with HCC-2998 colon is -90.1% (active); in the test on KM12 colon, -89.7% (active).

As for `COc1ccc2c(c1OC)C(=O)O[C@H]2[C@H]1c2c(cc3c(c2OC)OCO3)CCN1C`, the growth in the test with T-47D breast is 109%; with BT-549 breast, 98.3%; with MDA-MB-435 melanoma, 54.1%; in the test with SW-620 colon, 92.1%; in the test with MCF7 breast it was 93.9%; in the test with HCT-116 colon it was 92.6%. For the same compound, the results for the growth in the test on HCC-2998 colon and with KM12 colon were 96.6% and 95.2%, respectively.

Take `COc1ccc(-c2nc(NCCO)[nH]c(=O)c2C#N)cc1`: the growth with T-47D breast was 82.8%; in the test on BT-549 breast it was 103%; in the test with MDA-MB-435 melanoma, 103%; with SW-620 colon, 106%; in the test on MCF7 breast, 91.9%; in the test with HCT-116 colon it was 102%. Also, the results for the growth in the test with HCC-2998 colon and in the test on KM12 colon were 103% and 95.8%, respectively.

Regarding `CCCCCCCCCCCCCCCCCCOc1ccc(CC(=O)OCC[N+](C)(C)C)cc1`, the growth in the test with T-47D breast is 99.5%; with BT-549 breast, 95.8%; in the test on MDA-MB-435 melanoma, 100%; in the test on SW-620 colon it was 99.9%; in the test with MCF7 breast, 95.8%; in the test on HCT-116 colon, 93%. For the same compound, the growth with HCC-2998 colon was 95.4%; with KM12 colon, 96.8%.

In the case of `COc1ccc(CN2c3ccccc3Sc3ccccc32)c(F)c1`, the growth in the test with T-47D breast was 11.9%; in the test on BT-549 breast it was 56.5%; in the test on MDA-MB-435 melanoma it was -51% (active); in the test with SW-620 colon it was 10.3%; in the test with MCF7 breast it was 22.6%; in the test with HCT-116 colon it was 15.7%. Moreover, the growth with HCC-2998 colon is 61.6%; in the test on KM12 colon, 25.8%.

On to `COc1ccc2nc(NCCCNCCO)c3sc4ccc(F)cc4c(=O)c3c2c1`, for which the growth with T-47D breast was 72.2%; with BT-549 breast, 91.6%; with MDA-MB-435 melanoma, -69% (active); in the test on SW-620 colon it was -66.4% (active); with MCF7 breast, 17.8%; in the test on HCT-116 colon, -67.2% (active). Further, the growth with HCC-2998 colon was -82.9% (active); with KM12 colon it was -58.7% (active).

Turning to `COc1cc(C(=O)/C=C/c2ccc(OCCCCCC[P+](c3ccccc3)(c3ccccc3)c3ccccc3)cc2)cc(OC)c1OC`, the growth in the test with T-47D breast is -21.5% (active); with BT-549 breast, -47.6% (active); in the test on MDA-MB-435 melanoma it was -58.9% (active); in the test on SW-620 colon, -80.4% (active); in the test with MCF7 breast, -68.1% (active); in the test on HCT-116 colon, -77.3% (active). In addition, the values for the growth in the test on HCC-2998 colon and with KM12 colon were -20.3% (active) and -86.8% (active), respectively.

Consider `O=c1[nH]c2c(ccc3cnccc32)c2c1CCC2`, for which the growth is -7.41% (active) with T-47D breast; -51.7% (active) in the test on BT-549 breast; -60.1% (active) with MDA-MB-435 melanoma; -11.9% (active) in the test with SW-620 colon; -4.54% (active) in the test with MCF7 breast; 4.41% (active) in the test on HCT-116 colon. For the same compound, the growth is -51.8% (active) in the test with HCC-2998 colon and -17.9% (active) in the test on KM12 colon.
